# Data reported in PubChem BioAssay.
# Several values for one entry are separate records, joined by “and”; a condition that tells them apart may be missing. Equal entries are not always repeated. The source holds several records for some structures; these can differ, active in one and inactive in another. Activity calls are given as the source filed them. Unless noted, no stated cut-off is given here; in the data, active means inhibition above about 80%; inactive means the rest.
# Assays:
# [1] = liver-stage malaria parasite load reduction – cell-based, known kinase inhibitor set, luminescence, hepatoma host viability (AID 624392; call rule not given here;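 further: infected cells incubated roughly two days before readout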); conditions: Plasmodium liver stage in hepatoma cells, luciferase luminescence, concentration not given here; liver cell % of control: measured here: host liver cell viability; parasite % of control: stronger effect = lower value
# [2] = blockers of cellular phospholipid synthesis – cell-based, LOPAC library, screen 4, primary screen (AID 1347384; call rule not given here); conditions: animal cells, phospholipid biosynthesis inhibition screen; at 10 µM
# [3] = galactose survival enhancers in mitochondrial complex I cybrids – cell-based, galactose medium, ATP luminescence, primary screen (AID 1645843;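 active means z-score of at least 1.8 in each of two replicates, scored against plate mean and spread of sample wells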;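 further: positive z means more ATP and so rescue of galactose-driven cybrid death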); conditions: complex I mutant cybrid cells, 72 h, stronger effect = higher value
# [4] = system: Hepatitis C virus NS3 helicase; experiment: blockers of NS3h binding to ssDNA – biochemical, fluorescence polarization, LOPAC1280 library, primary screen (AID 687035; in the data active means inhibition above about 37%); conditions: Purified HCV NS3 helicase, Cy5-dT15 ssDNA binding fluorescence polarization; stronger effect = higher value; concentration not given here
# [5] = compounds altering Cy5-DNA-NS3h complex signal – biochemical, LOPAC1280, artefact control for HCV NS3 helicase inhibitor project (AID 687037; call rule not given here); conditions: Cy5-DNA-NS3h complex fluorescence interference counterscreen
# [6] = target: NAD(+) hydrolase SARM1 (Homo sapiens) (UniProt Q6SZW1); experiment: blocking NAD cleavage by SARM1 SAM-TIR – cell lysate, NAD-Glo luminescence (AID 1508614;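 active means compound whose remaining NAD level is above about 45 nM, limit read from the data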); conditions: SAM-TIR HEK293T lysate NADase, at 1 µM, stronger effect = higher value
# NAD(+) hydrolase SARM1 (Homo sapiens), sequence (Q6SZW1 whole entry, looked up): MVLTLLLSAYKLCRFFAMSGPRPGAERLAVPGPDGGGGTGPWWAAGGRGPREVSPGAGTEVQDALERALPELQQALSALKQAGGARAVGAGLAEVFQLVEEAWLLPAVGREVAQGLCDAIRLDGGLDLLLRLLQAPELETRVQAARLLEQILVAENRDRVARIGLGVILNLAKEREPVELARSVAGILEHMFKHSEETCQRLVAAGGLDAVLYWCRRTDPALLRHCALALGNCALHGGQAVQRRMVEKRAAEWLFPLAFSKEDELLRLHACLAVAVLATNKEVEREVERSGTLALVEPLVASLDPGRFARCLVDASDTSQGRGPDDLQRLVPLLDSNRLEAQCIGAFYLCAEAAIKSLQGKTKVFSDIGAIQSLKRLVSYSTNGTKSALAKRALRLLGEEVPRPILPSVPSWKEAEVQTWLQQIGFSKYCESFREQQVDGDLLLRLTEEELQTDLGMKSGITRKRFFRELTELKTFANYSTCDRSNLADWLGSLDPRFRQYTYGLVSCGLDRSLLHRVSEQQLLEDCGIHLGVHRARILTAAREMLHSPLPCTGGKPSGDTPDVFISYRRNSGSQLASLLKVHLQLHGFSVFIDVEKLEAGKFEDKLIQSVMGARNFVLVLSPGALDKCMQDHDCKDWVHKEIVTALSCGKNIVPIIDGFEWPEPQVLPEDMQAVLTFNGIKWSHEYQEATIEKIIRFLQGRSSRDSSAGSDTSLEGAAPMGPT
# [7] = P. berghei load reduction in hepatocytes – cell-based, HepG2, luciferase luminescence, HepG2 viability, primary screen (AID 624349; in the data active means parasite load remaining mostly below about 12%, no sharp cut-off; inactive means mostly above about 10%;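 further: 100% = mean of DMSO negative control wells on the same plate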); conditions: P. berghei liver stage in HepG2, luciferase luminescence, concentration not given here; parasite load remaining: stronger effect = lower value; viability: measured here: HepG2 viability without parasites
# [8] = compounds altering viability of human ES cells (AID 493140; call rule not given here;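 further: cells exposed to compounds for four days before counting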); conditions: human embryonic stem cell survival screen; stronger effect = higher value
# [9] = target: Mitogen-activated protein kinase 7 (Homo sapiens) (UniProt Q13164); experiment: Gal4-ERK5 driven luciferase induction – cell-based, HTS, primary screen (AID 1508626;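 active means luciferase signal above three times the same-plate solvent-only control wells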;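 further: luciferase driven by Gal4-ERK5 fusion binding five Gal4 sites before minimal TATA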); conditions: HeLa Gal4-ERK5 transactivation, 18 h, at 5 µM, stronger effect = higher value
# Mitogen-activated protein kinase 7 (Homo sapiens), sequence (Q13164 whole entry, looked up, the tested form may be a part): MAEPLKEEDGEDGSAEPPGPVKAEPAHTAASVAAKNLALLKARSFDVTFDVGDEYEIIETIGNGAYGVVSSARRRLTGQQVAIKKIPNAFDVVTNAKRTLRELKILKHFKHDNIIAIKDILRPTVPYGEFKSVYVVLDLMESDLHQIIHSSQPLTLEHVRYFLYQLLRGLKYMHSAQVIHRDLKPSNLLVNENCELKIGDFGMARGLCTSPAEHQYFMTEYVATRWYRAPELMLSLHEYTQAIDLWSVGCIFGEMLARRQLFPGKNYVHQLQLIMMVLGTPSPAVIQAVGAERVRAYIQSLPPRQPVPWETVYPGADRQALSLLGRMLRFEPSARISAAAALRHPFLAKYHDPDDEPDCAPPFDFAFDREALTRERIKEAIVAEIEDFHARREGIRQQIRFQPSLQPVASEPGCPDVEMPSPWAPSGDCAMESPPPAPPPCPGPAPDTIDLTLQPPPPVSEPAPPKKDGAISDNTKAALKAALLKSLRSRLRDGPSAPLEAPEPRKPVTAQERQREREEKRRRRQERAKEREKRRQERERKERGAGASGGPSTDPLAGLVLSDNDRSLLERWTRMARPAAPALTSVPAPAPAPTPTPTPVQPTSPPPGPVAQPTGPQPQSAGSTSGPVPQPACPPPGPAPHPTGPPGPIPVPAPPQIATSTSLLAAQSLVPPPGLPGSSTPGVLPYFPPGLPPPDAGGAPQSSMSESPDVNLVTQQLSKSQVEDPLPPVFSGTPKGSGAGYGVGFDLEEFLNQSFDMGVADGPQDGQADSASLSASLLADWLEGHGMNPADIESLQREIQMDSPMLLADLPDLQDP
# [10] = growth inhibition, single agents and combos, LFS_MB_1R, cell-based, cisplatin or BGB combos, synergistic combos for chromothripsis tumors (AID 1671452); conditions: LFS_MB_1R medulloblastoma cells, stronger effect = higher value;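 further: cells exposed for 96 hours before readout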
# [11] = growth inhibition, single agents and combos, CRL2098, cell-based, BGB or cisplatin IC20 combos, synergistic combos for chromothripsis tumors (AID 1671454); conditions: CRL2098 osteosarcoma cells, drug combinations, stronger effect = higher value;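 further: cells exposed for 96 h before readout; 0% = vehicle DMSO and 100% = killing by high DMSO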
# [12] = growth inhibition, single agents and combos, HD-MB03, cell-based, BGB or cisplatin IC20 combos, synergistic combos for chromothripsis tumors (AID 1671455; in the data active means inhibition above about 83%;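 further: 0% = vehicle DMSO and 100% = high DMSO as cytotoxic control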); conditions: HD-MB03 medulloblastoma cells, stronger effect = higher value
# [13] = growth inhibition, single agents and combos, UWB1.289, cell-based, BGB or cisplatin combos, synergistic combos for chromothripsis tumors (AID 1671456); conditions: UWB1.289 ovarian carcinoma cells, stronger effect = higher value;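 further: cells exposed to compound for four days; 0% = vehicle DMSO and 100% = killing by high DMSO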
# [14] = growth inhibition, single agents and combos, LFS_MB_2R, cell-based, cisplatin combos, synergistic combos for chromothripsis tumors (AID 1671457); conditions: LFS_MB_2R medulloblastoma cells, stronger effect = higher value;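 further: cells exposed to compound for four days before readout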
# [15] = UWB1.289_BRCA1 ovarian cancer growth, cell-based, BGB or cisplatin combinations (AID 1671459); conditions: UWB1.289 BRCA1 ovarian carcinoma, drug combinations, stronger effect = higher value
# [16] = drug combination toxicity in non-malignant astrocytes – cell-based, BGB or cisplatin IC20 combos, cytotoxicity control for chromothriptic childhood tumor combination screen (AID 1671460); conditions: Human astrocytes, viability inhibition, drug combinations, at 0.5 µM, stronger effect = higher value;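 further: cells exposed to compounds for 96 hours before viability readout; 0% = vehicle and 100% = killing control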
# [17] = CRL1545 cell growth, single agent and combined, cisplatin and BGB IC20 combos (AID 1671464); conditions: CRL1545 osteosarcoma cells, stronger effect = higher value;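 further: cells exposed to compound for 96 hours before readout; 0% = vehicle DMSO and 100% = high DMSO killing control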
# [18] = chitosan synthesis blockers in C. neoformans – flow cytometry, Cibacron Brilliant Red staining (AID 1347148; call rule not given here;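 further: compound exposure lasted three days at 37 degrees C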); conditions: Cryptococcus neoformans chitosan, stronger effect = lower value; at 10 µM unless noted
# [19] = measured here: combination with BGB IC40, at 0.05 µM
# [20] = measured here: combination with cisplatin, at 0.5 µM
# [21] = measured here: combination with cisplatin, at 5 µM
# [22] = measured here: combination with BGB at IC20, at 0.5 µM
# [23] = measured here: combination with cisplatin at IC20, at 0.5 µM
# [24] = measured here: combo with BGB at IC20, at 0.5 µM
# [25] = measured here: combo with cisplatin at IC20, at 0.5 µM
# [26] = measured here: inhibition with BGB combination, at 0.05 µM
# [27] = measured here: inhibition with cisplatin combination, at 0.05 µM
# [28] = BGB combination, concentration series, at 5 µM
# [29] = cisplatin combination, concentration series, at 5 µM
# [30] = measured here: combo with BGB IC20
# [31] = measured here: combo with cisplatin IC20
# [32] = measured here: with BGB IC20 combination, at 0.5 µM
# [33] = measured here: with cisplatin IC20 combination, at 0.5 µM
structure (smiles),measurement,setting,value
Cc1cccc(-c2[nH]ncc2-c2ccc3ncccc3n2)n1,liver cell % of control,[1],102%
same,parasite % of control,[1],87.4% (inactive)
same,outcome,[2],inactive
same,z-score,[3],-0.39 (inactive)
CCOC(=O)N1CCN(/[N+]([O-])=N/Oc2ccc([N+](=O)[O-])cc2[N+](=O)[O-])CC1,outcome,[2],inactive
same,z-score,[3],-0.95 (inactive)
COc1cc2c(cc1OC)C1CC(=O)C(CC(C)C)CN1CC2 (stereo not given),inhibition,[4],-3% (inactive)
same,fluorescence ratio (interference),[5],1 (inactive)
same,outcome,[2],inactive
same,z-score,[3],0.245 (inactive)
NC(=NCCCCCCN=C(N)N=C(N)Nc1ccc(Cl)cc1)N=C(N)Nc1ccc(Cl)cc1,remaining NAD,[6],10 nM (inactive)
Cc1ccc(O)c(C(CCN(C(C)C)C(C)C)c2ccccc2)c1 (stereo not given),parasite load remaining,[7],53.2% (inactive)
same,viability,[7],96.6%
same,z-score,[3],-0.5 (inactive)
Clc1ccc(C(c2ccc(Cl)cc2)n2cc[n+](CC(OCc3ccc(Cl)cc3Cl)c3ccc(Cl)cc3Cl)c2)cc1 (stereo not given),outcome,[2],inactive
CC[C@H](CC[C@@H](C)[C@H]1CC[C@H]2[C@@H]3CC=C4C[C@@H](O)CC[C@]4(C)[C@H]3CC[C@]12C)C(C)C,survival,[8],9.58 (inactive)
same,parasite load remaining,[7],99.6% (inactive)
same,viability,[7],72.8%
same,luciferase signal,[9],32 AU (inactive)
Nc1ccc(-c2ccc3ncc4ccc(=O)n(-c5cccc(C(F)(F)F)c5)c4c3c2)cn1,inhibition,[10]; at 0.5 µM,-12.4% (inactive)
same,inhibition,[10]; [19],-33.9%
same,inhibition,[10]; [20],-17%
same,inhibition,[10]; [21],48.5%
same,inhibition,[11]; at 0.5 µM,47.4% (inactive)
same,inhibition,[11]; [22],49.5%
same,inhibition,[11]; [23],49.4%
same,inhibition,[12]; at 0.5 µM,39.9% (inactive)
same,inhibition,[12]; [24],13.5%
same,inhibition,[12]; [25],69.9%
same,inhibition,[13]; at 0.5 µM,49.8% (inactive)
same,inhibition,[13]; [26],-0.684%
same,inhibition,[13]; [27],1.16%
same,inhibition,[14]; at 0.5 µM,2.91% (inactive)
same,inhibition,[14]; [20],17.6%
same,inhibition,[14]; [21],76.8%
same,inhibition,[15]; [28],98.8%
same,inhibition,[15]; at 0.5 µM,52.1% (inactive)
same,inhibition,[15]; [29],104%
same,inhibition,[16],76.8% (inactive)
same,inhibition,[16]; [30],71%
same,inhibition,[16]; [31],77.3%
same,inhibition,[17]; at 0.5 µM,79.5% (inactive)
same,inhibition,[17]; [32],69.2%
same,inhibition,[17]; [33],84.4%
same,inhibition,"[17]; single agent, at 0.05 µM",-3.59%
same,inhibition,"[17]; single agent, at 5 µM",98.4%
C=C1C(=O)O[C@@H]2[C@H]3O[C@]3(C)CC/C=C(\C)CC[C@@H]12,survival,[8],0.167 (inactive)
same,parasite load remaining,[7],-0.555% (active) and 48% (inactive)
same,viability,[7],117% and 76.6%
same,luciferase signal,[9],92 AU (inactive)
NC(=O)c1ccc(N(C(N)=O)c2c(F)cccc2F)nc1-c1ccc(F)cc1F,liver cell % of control,[1],98.2% and 93.2% and 92%
same,parasite % of control,[1],55.7% (inactive) and 44.1% (inactive) and 51.8% (inactive)
CC(=O)Nc1nc(C)c(-c2ccc(Cl)c(S(=O)(=O)NCCO)c2)s1,inhibition,[10]; at 0.5 µM,1.54% (inactive)
same,inhibition,[10]; [19],-12.3%
same,inhibition,[10]; [20],15.7%
same,inhibition,[10]; [21],14.2%
same,inhibition,[11]; at 0.5 µM,17% (inactive)
same,inhibition,[11]; [22],5.45%
same,inhibition,[11]; [23],52.4%
same,inhibition,[12]; at 0.5 µM,14.3% (inactive)
same,inhibition,[12]; [24],17.8%
same,inhibition,[12]; [25],10.3%
same,inhibition,[13]; at 0.5 µM,10.9% (inactive)
same,inhibition,[13]; [26],10.4%
same,inhibition,[13]; [27],1.8%
same,inhibition,[14]; at 0.5 µM,9.32% (inactive)
same,inhibition,[14]; [20],10.4%
same,inhibition,[14]; [21],43.2%
same,inhibition,[15]; [28],22.7%
same,inhibition,[15]; at 0.5 µM,6.36% (inactive)
same,inhibition,[15]; [29],12.2%
same,inhibition,[16],23.1% (inactive)
same,inhibition,[16]; [30],23.7%
same,inhibition,[16]; [31],25.1%
same,inhibition,[17]; at 0.5 µM,-8.22% (inactive)
same,inhibition,[17]; [32],-13.7%
same,inhibition,[17]; [33],-7.2%
same,inhibition,"[17]; single agent, at 0.05 µM",-0.058%
same,inhibition,"[17]; single agent, at 5 µM",1.73%
CCCNC(=O)[C@H]1O[C@@H]1C(=O)N[C@H](C(=O)N1CCC[C@H]1C(=O)OC)C(C)CC (stereo not given in full),fold fluorescence,[18],3.89 [at 125.8 µM] (inactive)
